Measured values from PubChem BioAssay AID588811 (Broad Institute, 2011).
Results with a measured potency or affinity are listed apart.

The compounds below were run against Dual specificity protein kinase CLK1 (Homo sapiens) (UniProt P49759) (assay: CLK1 kinase inhibitors, off-target check, dose response, selectivity assay for Dyrk1A inhibitor project, biochemical, cherry-picked samples (AID 588811)). Settings: recombinant CLK1, ADP-Glo luminescence, 2 h; series mostly up to 12 µM; activity change, negative = inhibition: at the top concentration;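 active = compounds lowering signal whose fitted half-maximal concentration is at most twice the top tested dose; inconclusive = flat curve with 30 to 70% inhibition, or poor fit; inactive = the rest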.
Dual specificity protein kinase CLK1 (Homo sapiens), sequence (P49759 whole entry, looked up): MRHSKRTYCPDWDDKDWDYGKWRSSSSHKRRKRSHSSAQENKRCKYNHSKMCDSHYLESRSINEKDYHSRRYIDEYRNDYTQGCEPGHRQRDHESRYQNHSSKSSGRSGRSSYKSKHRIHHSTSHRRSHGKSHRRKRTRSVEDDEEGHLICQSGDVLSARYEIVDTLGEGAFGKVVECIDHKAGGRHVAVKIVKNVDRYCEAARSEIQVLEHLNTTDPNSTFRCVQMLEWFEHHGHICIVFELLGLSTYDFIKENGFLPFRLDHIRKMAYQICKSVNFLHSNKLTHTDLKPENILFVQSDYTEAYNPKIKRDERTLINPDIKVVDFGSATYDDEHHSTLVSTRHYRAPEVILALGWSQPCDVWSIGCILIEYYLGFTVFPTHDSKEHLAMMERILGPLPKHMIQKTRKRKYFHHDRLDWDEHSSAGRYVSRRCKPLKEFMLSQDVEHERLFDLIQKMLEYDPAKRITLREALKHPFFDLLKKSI

Activity change, negative = inhibition, inactive:
Clc1cc(Cl)cc(CNc2cc(-c3ccc4c(c3)OCO4)ncn2)c1 -20%
Clc1ccc(CNc2nccc(-c3ccc4cn[nH]c4c3)n2)cc1Cl -19.6%
Clc1ccc(CNc2cc(-c3ccc4c(c3)OCO4)ncn2)cc1 -23.3%
COc1cccc(Nc2nc(NCCO)c3ccccc3n2)c1 -8.29% [at 1.35 µM]
COCCNC(=O)c1ccc2c(c1)nc(C)n2-c1cccc(F)c1 -16.5%
Clc1ccccc1-c1ccc2ncnc(NCc3ccc4c(c3)OCO4)c2c1 -3.63%
N#CCSc1nc(Nc2ccc3c(c2)OCO3)c2ccccc2n1 -4.57%
Cc1noc(NS(=O)(=O)c2ccc(NC(=O)c3oc4ccc(F)cc4c3C)cc2)c1C -34%
COc1cccc(-c2sc3ccccc3c2-c2ccc(OCCN3CCCC3)cc2)c1 -9.56%
O=C(NCc1ccco1)c1sc2ccccc2c1Cl -12.3%
N#Cc1c(C(F)(F)F)cc(-c2cccc(Cl)c2)[nH]c1=O -15.6%
Cc1c(-c2ccnc(NCc3ccc(Cl)cc3)n2)sc(=O)n1C -45%
CCCC(=O)Nc1nc(-c2ccc3c(c2)OCCO3)cs1 -24.5%
Fc1cccc(Nc2nc(-c3ccncc3)nc3ccccc23)c1 -43.5%
CC(=O)Nc1cccc(NC(=O)c2cc3ccccc3o2)c1 -17%
Cc1ccnc(NC(=O)c2cccc(S(=O)(=O)N3CCN(c4ccccc4)CC3)c2)c1 -5.91%
COc1ccc2c(Cl)c(C(=O)NCc3ccco3)sc2c1 -35.8%
